The full ranking holds about 8,300 sequences; the median of “log2 fold change of degron read counts, EGFP-low vs EGFP+ sorted cells (limma voom), compound-induced degradation” is about -1.1, and the highest 2% start at about 3.2. This is one part of a sample in which the highest values are shown more often than they occur.
T1: CRBN, Q96SW2
T1 chain: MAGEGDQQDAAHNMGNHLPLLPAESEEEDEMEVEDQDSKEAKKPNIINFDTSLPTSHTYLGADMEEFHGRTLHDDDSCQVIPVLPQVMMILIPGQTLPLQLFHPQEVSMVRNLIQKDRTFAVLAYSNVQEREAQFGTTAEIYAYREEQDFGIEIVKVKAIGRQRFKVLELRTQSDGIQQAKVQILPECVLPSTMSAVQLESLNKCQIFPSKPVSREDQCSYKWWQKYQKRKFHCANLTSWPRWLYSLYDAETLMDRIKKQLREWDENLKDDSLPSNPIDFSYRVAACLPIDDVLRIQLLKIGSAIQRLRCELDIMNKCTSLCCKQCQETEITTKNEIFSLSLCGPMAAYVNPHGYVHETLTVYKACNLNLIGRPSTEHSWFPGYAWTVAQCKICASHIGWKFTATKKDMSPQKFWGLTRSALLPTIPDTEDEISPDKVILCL


Target: T1, CRBN, Q96SW2
Assay: log2 fold change of degron read counts, EGFP-low vs EGFP+ sorted cells (limma voom), compound-induced degradation; higher = more compound-induced degradation of the degron-EGFP fusion; degrons are variants of IKZF1/3 zinc finger 2; compound dose not given here
Conditions: Jurkat, 18 h
[1] = compound: compound 19 (5-tert-butyl-thalidomide)
[2] = compound: compound 22 (5-morpholino-thalidomide)
[3] = compound: compound 33 (diphenyl IMiD analogue)
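Also: pooled lentiviral library of zinc finger degron-EGFP fusions in mCherry-positive Jurkat cells, FACS-sorted after compound exposure, with degron abundance counted by next-generation sequencing.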

Sequence | log2 fold change of degron read counts [1] | log2 fold change of degron read counts [2] | log2 fold change of degron read counts [3] | log2 fold change of degron read counts (compound: thalidomide)
FTCNICGAIFTQKGNLLRHIKL [46F_47T_49N_50I_52G_53A_54I_55F_67L_, Q9UKT9] | -1 | 0.0209 | 0.936 | 1.06
FLCDICGANFTQKGNLLRHIKL [46F_47L_49D_50I_52G_53A_54N_55F_67L_, Q9UKT9] | -1.24 | -1.68 | 0.196 | -0.528
FYCDICGANFTQKGNLLRHIKL [46F_47Y_49D_50I_52G_53A_54N_55F_67L_, Q9UKT9] | 2.78 | 3.42 | 1.2 | -0.676
FHCDICGANFTQKGNLLRHIKL [46F_47H_49D_50I_52G_53A_54N_55F_67L_, Q9UKT9] | -0.867 | -0.624 | -1.82 | -2.82
FWCDICGANFTQKGNLLRHIKL [46F_47W_49D_50I_52G_53A_54N_55F_67L_, Q9UKT9] | 2.81 | 3.71 | 1.34 | 0.139
FECDICGANFTQKGNLLRHIKL [46F_47E_49D_50I_52G_53A_54N_55F_67L_, Q9UKT9] | -1.28 | -2.43 | 0.537 | 0.012
FCCDICGANFTQKGNLLRHIKL [46F_47C_49D_50I_52G_53A_54N_55F_67L_, Q9UKT9] | 0.761 | 0.588 | 0.858 | -0.326
FDCPVCGAEFTQKGNLLRHIKL [46F_47D_49P_50V_52G_53A_54E_55F_67L_, Q9UKT9] | -0.42 | -1.74 | 0.6 | 0.131
FSCDVCGAAFTQKGNLLRHIKL [46F_47S_49D_50V_52G_53A_54A_55F_67L_, Q9UKT9] | 1.56 | 1.45 | 1.14 | -0.292
LICEICGFTCTQKGNLLRHIKL [46L_47I_49E_50I_52G_53F_54T_55C_67L_, Q9UKT9] | 0.795 | 2.24 | 2.34 | 3.13
FWCEICGRPFTQKGNLLRHIKL [46F_47W_49E_50I_52G_53R_54P_55F_67L_, Q9UKT9] | 1.92 | 0.403 | 0.52 | -0.912
FNCEQCGAPFTQKGNLLRHIKL [46F_47N_49E_50Q_52G_53A_54P_55F_67L_, Q9UKT9] | -1.19 | -2 | -2.69 | -2.17
FNCEICGAPFTQKGNLLRHIKL [46F_47N_49E_50I_52G_53A_54P_55F_67L_, Q9UKT9] | 3.39 | 2.54 | 0.567 | 1.58
FQCEICGRPFTQKGNLLRHIKL [46F_47Q_49E_50I_52G_53R_54P_55F_67L_, Q9UKT9] | -0.793 | -0.383 | -1.07 | 1.31
FICEICGAPFTQKGNLLRHIKL [46F_47I_49E_50I_52G_53A_54P_55F_67L_, Q9UKT9] | 2.83 | 3.53 | 2.76 | 3.43
FICEICGADFTQKGNLLRHIKL [46F_47I_49E_50I_52G_53A_54D_55F_67L_, Q9UKT9] | -2.33 | -0.887 | -0.381 | 0.298
FWCEICGADFTQKGNLLRHIKL [46F_47W_49E_50I_52G_53A_54D_55F_67L_, Q9UKT9] | 0.346 | 0.98 | -0.492 | -1.5
FQCEICGAPFTQKGNLLRHIKL [46F_47Q_49E_50I_52G_53A_54P_55F_67L_, Q9UKT9] | 3.69 | 3.61 | 2.03 | 3.72
FGCEICGAPFTQKGNLLRHIKL [46F_47G_49E_50I_52G_53A_54P_55F_67L_, Q9UKT9] | 1.88 | 0.802 | -0.557 | -0.51
FWCEICGAPFTQKGNLLRHIKL [46F_47W_49E_50I_52G_53A_54P_55F_67L_, Q9UKT9] | 3.82 | 3.42 | 2.64 | 1.23
FQCEICGADFTQKGNLLRHIKL [46F_47Q_49E_50I_52G_53A_54D_55F_67L_, Q9UKT9] | -0.47 | 0.00637 | 1.29 | 3
FNCEICGADFTQKGNLLRHIKL [46F_47N_49E_50I_52G_53A_54D_55F_67L_, Q9UKT9] | -1.15 | -2.31 | -1.14 | -1.4
